Reference: PubChem BioAssay (NCATS)
Activity calls are given as the source filed them. The call rests on the fitted dose curve; in most records, active means well fitted curve in the direction sought with a large enough effect; inactive means no such curve, though single readings can be large or run the other way.

The molecules below were run against Alpha-galactosidase (Coffea arabica) (UniProt Q42656) (assay: Counterscreen for Glucocerebrosidase Inhibitors: qHTS Assay for Coffee Bean alpha-Galactosidase at pH 5.9 (AID 998)). Details: coffee bean alpha-galactosidase enzyme assay; series mostly up to 76.9 µM.
Alpha-galactosidase (Coffea arabica), sequence (Q42656 whole entry, looked up): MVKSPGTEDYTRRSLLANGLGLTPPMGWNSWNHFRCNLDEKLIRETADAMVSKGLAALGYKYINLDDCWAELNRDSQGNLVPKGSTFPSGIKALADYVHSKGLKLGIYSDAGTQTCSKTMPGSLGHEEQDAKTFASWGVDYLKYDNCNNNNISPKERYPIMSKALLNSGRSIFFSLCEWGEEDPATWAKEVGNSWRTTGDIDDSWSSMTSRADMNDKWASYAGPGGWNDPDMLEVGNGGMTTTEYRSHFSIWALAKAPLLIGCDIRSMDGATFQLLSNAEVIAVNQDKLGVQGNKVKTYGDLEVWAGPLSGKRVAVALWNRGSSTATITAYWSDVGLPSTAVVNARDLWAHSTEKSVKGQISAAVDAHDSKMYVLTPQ
Source text: NIH Chemical Genomics Center [NCGC]
NIH Molecular Libraries Screening Centers Network [MLSCN]
PI Name: Zheng, Wei [NIH]
Alpha-galactosidase is a homodimeric glycoprotein that hydrolyzes the terminal alpha-galactosyl moieties from glycolipids and glycoproteins. Deficiency of this enzyme results in Fabry Disease with progressive accumulation of globotriaosylceramide and other glycosphingolipids in vascular endothelial cells that causes renal failure, myocardial infarction and stroke, and premature death in patients. It has reported that the improper folding and trafficking of alpha-galactosidase resulted from the genetic mutations may account for a significant numbers of Fabry patients. […] We optimized this coffee bean alpha-galactosidase assay in 1536-well plate format as a counter-screen assay for identifying the selective small molecule inhibitors of other lysosomal enzymes.
NCGC Assay Protocol Summary:
This is a fluorogenic enzyme assay with 4-Methylumbelliferyl alpha-D-galactopyranoside as the substrate and green coffee bean […] (from Sigma-Aldrich) as the enzyme preparation. Upon the hydrolysis of this fluorogenic substrate, the resulting product, […]. 4-Methyllumbelliferone, can be excited at 365 nm and emits at 440 nm which can be detected by a standard fluorescence plate reader. Data were normalized to the controls for basal activity (without enzyme) and 100% activity (with enzyme). In the AC50 values were determined from concentration-response data modeled with the standard Hill equation.
Assay buffer: 50 mM citric acid, 0.005% Tween-20, pH 5.9. (pH 5.9 is an optimal condition for this enzyme assay.)
1536-well assay protocol for the coffee bean alpha-galactosidase:
(1) Add 2 ul/well of enzyme (2 nM final)
(2) Add 23 nL compounds in DMSO solution. The final titration was 0.7 nM to 77 uM.
(3) Add 1 ul of substrate (80 uM final)
(4) Incubate at room temperature for 20 min.
(5) Add 2 ul stop solution (1M NaOH and 1M Glycine mixture, pH 10)
(6) Detect the assay plate in a ViewLux plate reader (PerkinElmer) with Ex=365 nm and Em=440nm.
Keywords: Alpha-galactosidase, Fabry Disease, pharmacological chaperone, chaperone therapy, high throughput screening, alpha-galactosidase inhibitor, MLSMR, MLSCN, NIH Roadmap, qHTS and NCGC

Question: `NC(=O)CC[C@@H](N)C(=O)O` was tested. Which outcome did it give?
Answer: inactive

Question: How did the outcome turn out when `Nc1c2c(nc3ccccc13)CCCC2` was run?
Answer: inactive

Question: With `Nc1ccn([C@H]2CC[C@@H](CO)O2)c(=O)n1` as the molecule, how does the outcome read?
Answer: inactive

Question: Which outcome does the source give for `CNC[C@H](O)c1ccc(O)c(O)c1` here?
Answer: inactive

Question: How did the outcome turn out when `COc1cc(C(=O)OCCCN2CCCN(CCCOC(=O)c3cc(OC)c(OC)c(OC)c3)CC2)cc(OC)c1OC` was run?
Answer: inactive

Question: With `CC1=C(CC(=O)O)c2cc(F)ccc2/C1=C\c1ccc(S(C)=O)cc1` (stereo not given) as the molecule, how does the outcome read?
Answer: inactive

Question: With `C[C@]12CCC(=O)C=C1CC[C@@H]1[C@@H]2CC[C@@]2(C)[C@H]1CC[C@]2(O)C(=O)CO` as the molecule, how does the outcome read?
Answer: inactive

Question: Which outcome does the source give for `NC(N)=NCCC[C@H](N)C(=O)O` here?
Answer: inactive

Question: Which outcome does the source give for `O=C(O)CCc1nc(-c2ccccc2)c(-c2ccccc2)o1` here?
Answer: inactive

Question: For `COc1nc(C)nc(Cl)c1NC1=NCCN1`, which outcome is on record?
Answer: inactive

Question: How did the outcome turn out when `O=C(O)c1nn(Cc2ccc(Cl)cc2Cl)c2ccccc12` was run?
Answer: inactive

Question: `Cn1c(=O)c2c(ncn2C)n(C)c1=O` was tested. Which outcome did it give?
Answer: inactive

Question: `O=C1NCN(c2ccccc2)C12CCN(CCCC(c1ccc(F)cc1)c1ccc(F)cc1)CC2` was tested. Which outcome did it give?
Answer: inactive

Question: With `CN(C)CCOC(c1ccccc1)c1ccccc1` as the molecule, how does the outcome read?
Answer: inactive

Question: For `CCOC(=O)C(C)(C)Oc1ccc(Cl)cc1`, which outcome is on record?
Answer: inactive

Question: With `N[C@@H](Cc1c[nH]c2ccc(O)cc12)C(=O)O` as the molecule, how does the outcome read?
Answer: inactive

Question: How did the outcome turn out when `O=C(CCCN1CCC(O)(c2cccc(C(F)(F)F)c2)CC1)c1ccc(F)cc1` was run?
Answer: inactive

Question: With `O=C(O)c1cccnc1Nc1cccc(C(F)(F)F)c1` as the molecule, how does the outcome read?
Answer: inactive

Question: With `CCCC(C(=O)OCCN(CC)CC)(c1ccccc1)c1ccccc1` as the molecule, how does the outcome read?
Answer: inactive

Question: Which outcome does the source give for `Cc1ccc(N(CC2=NCCN2)c2cccc(O)c2)cc1` here?
Answer: inactive

Question: For `CN1[C@@H]2CC[C@H]1CC(OC(=O)c1cc(Cl)cc(Cl)c1)C2` (stereo not given in full), which outcome is on record?
Answer: inactive

Question: How did the outcome turn out when `O=C(O)CP(=O)(O)O` was run?
Answer: inactive

Question: How did the outcome turn out when `NCCc1ccc(O)c(O)c1` was run?
Answer: inactive

Question: How did the outcome turn out when `CCN(CC)CCOCCOC(=O)C1(c2ccccc2)CCCC1` was run?
Answer: inactive

Question: How did the outcome turn out when `C(=C\c1ccccc1)/CN1CCN(C(c2ccccc2)c2ccccc2)CC1` was run?
Answer: inactive

Question: `OCCN1CCN(CCCN2c3ccccc3C=Cc3ccccc32)CC1` was tested. Which outcome did it give?
Answer: inactive

Question: With `COc1ccc2c(c1)c(CC(=O)O)c(C)n2C(=O)c1ccc(Cl)cc1` as the molecule, how does the outcome read?
Answer: inactive

Question: For `Cc1cc(C(C)(C)C)cc(C)c1CC1=NCCN1`, which outcome is on record?
Answer: inactive

Question: Which outcome does the source give for `OCc1cc(C(O)CNCCCCCCOCCCCc2ccccc2)ccc1O` (stereo not given) here?
Answer: inactive

Question: For `c1ccc2nc(N3CCNCC3)ccc2c1`, which outcome is on record?
Answer: inactive

Question: With `CN(C)CCN(Cc1cccs1)c1ccccn1` as the molecule, how does the outcome read?
Answer: inactive

Question: Which outcome does the source give for `c1cc(CN2CCCCC2)cc(OCCCNc2nc3ccccc3s2)c1` here?
Answer: inactive

Question: With `CCNC(=O)N1CCN(CCCC(c2ccc(F)cc2)c2ccc(F)cc2)CC1` as the molecule, how does the outcome read?
Answer: inactive

Question: How did the outcome turn out when `O=C1N(c2ccccc2)c2ccccc2C1(Cc1ccncc1)Cc1ccncc1` was run?
Answer: inactive

Question: Which outcome does the source give for `CCCCCCCCC(=O)NCc1ccc(O)c(OC)c1` here?
Answer: inactive

Question: With `OC(CN1CCC(Cc2ccc(F)cc2)CC1)c1ccc(Cl)cc1` (stereo not given) as the molecule, how does the outcome read?
Answer: inactive

Question: How did the outcome turn out when `CCCCNc1c(C(=O)OCC)c(C)nc2c1cnn2CC` was run?
Answer: inactive

Question: With `C[C@]12CC[C@@H]3c4ccc(O)cc4CC[C@H]3[C@@H]1CCC2=O` as the molecule, how does the outcome read?
Answer: inactive

Question: With `COC(=O)C1=CCCN(C)C1` as the molecule, how does the outcome read?
Answer: inactive

Question: How did the outcome turn out when `COC(=O)C1=C(C)NC(C)=C(C(=O)OC)C1c1ccccc1[N+](=O)[O-]` was run?
Answer: inactive
